Screens as filed in PubChem BioAssay.
CYP2C9 activ: human CYP2C9 activators, primary screen, biochemical, luminescence | Cytochrome P450 2C9 (Homo sapiens), P11712 | recombinant CYP2C9, luciferin-H conversion; active compounds read high; factor 1 = untreated enzyme, 0 = blocked | activation factor at 5 µM | 96,000 compounds, 1.4% hits;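 active = activation factor of 2 or more for CYP2C9 at a 5 µM dose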
Target sequence (P11712 whole entry, looked up): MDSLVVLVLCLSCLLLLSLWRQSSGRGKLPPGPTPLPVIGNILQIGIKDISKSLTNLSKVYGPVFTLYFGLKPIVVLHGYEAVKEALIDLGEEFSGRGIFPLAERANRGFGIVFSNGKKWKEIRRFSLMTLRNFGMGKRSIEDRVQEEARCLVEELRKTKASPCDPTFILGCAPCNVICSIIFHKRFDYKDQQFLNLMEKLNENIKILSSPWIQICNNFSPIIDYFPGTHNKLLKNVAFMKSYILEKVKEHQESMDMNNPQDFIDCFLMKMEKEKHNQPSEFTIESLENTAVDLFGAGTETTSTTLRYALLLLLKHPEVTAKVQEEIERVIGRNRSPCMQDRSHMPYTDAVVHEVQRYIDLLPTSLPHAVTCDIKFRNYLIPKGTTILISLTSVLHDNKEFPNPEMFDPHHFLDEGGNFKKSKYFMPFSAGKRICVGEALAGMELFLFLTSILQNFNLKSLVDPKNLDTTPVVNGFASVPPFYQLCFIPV
CYP2C19 inh: blockers of cytochrome P450 2C19 activity – biochemical, luminescence, ADME assay, primary screen | P33261 | AID 778, 2007 | inhibition, % at 5 µM | 96,000 compounds, 21% hits | CYP2C19 Supersomes, luciferin-H EGE luminescence, 30 min;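 active = CYP2C19 inhibition above a set limit at 5 µM in the primary screen, cut at about 50% in these data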
CYP2C19 activ: human CYP2C19 activators, primary screen, biochemical, luminescence. recombinant CYP2C19, luciferin-H EGE luminescence; active compounds read high; 0 = fully inhibited enzyme, 1 = untreated enzyme. 96,000 tested, under 10 active. Cytochrome P450 2C19 (Homo sapiens), P33261. activation factor at 5 µM;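 active = activation factor of at least 2 at 5 µM in the primary screen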
CYP2C9 inhib: blockers of cytochrome P450 2C9 activity – biochemical, luminescence, ADME assay, primary screen; P11712; CYP2C9 Supersomes, luciferin-H conversion; inhibition, % at 5 µM; 96,000 compounds, 20% hits;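 active = blocking of liver enzyme CYP2C9 beyond about 50% at 5 µM, limit read from the data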
Cav3 T inh: Cav3.2 calcium influx blockers – cell-based, Fluo-4 calcium fluorescence, FDSS, MLSMR library, primary screen; B-score at 10 µM; 100,000 compounds, 4% hits; Cav3.2-expressing cells; active compounds read low; Voltage-dependent T-type calcium channel subunit alpha-1H (Homo sapiens), O95180;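 active = single-dose well whose peak fluorescence ratio is a statistical outlier from its plate by either plate-standardised score or position-corrected B-score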
A number is an active result. Rows were chosen to be rich in hits. Some 27% of all compounds tested hit in one or more screens of this group.

How did CCOC(=O)C1CCCN(CCC(=O)Nc2ccc3c(c2)CCC3)C1 (centres undefined) do in these assays?
CYP2C9 activ: inactive; CYP2C19 inh: inactive; CYP2C19 activ: inactive; CYP2C9 inhib: inactive; Cav3 T inh: inactive

What do the screens show for `Cc1ccc2nc(SCC(=O)c3ccc4c(c3)OCO4)[nH]c2c1`?
CYP2C9 activ: inactive; CYP2C19 inh: inactive; CYP2C19 activ: inactive; CYP2C9 inhib: 69

What do the screens show for `CCOc1ccccc1N1CCN(C(=O)Nc2ccc(Cl)c(Cl)c2)CC1`?
CYP2C9 activ: inactive; CYP2C19 inh: inactive; CYP2C19 activ: inactive; CYP2C9 inhib: inactive

How did Fc1ccccc1COc1ccc(/C=N/NC(=S)NCc2ccccc2)cc1 do in these assays?
Cav3 T inh: inactive

How did CCOc1cc(C2C(C(=O)O)c3cc(OCC)c(OCC)cc3C(=O)N2C)ccc1O (centres undefined) do in these assays?
CYP2C9 activ: inactive; CYP2C19 inh: inactive; CYP2C19 activ: inactive; CYP2C9 inhib: inactive; Cav3 T inh: inactive

Results for O=C(Cc1cccs1)NCc1cccs1 ?
CYP2C9 activ: inactive; CYP2C19 inh: inactive; CYP2C19 activ: inactive; CYP2C9 inhib: inactive; Cav3 T inh: inactive

Results for Cc1nc(C(=O)NCCC(C)C)sc1C1(C)CC(c2cccc([N+](=O)[O-])c2)=NO1 (centres undefined) ?
Cav3 T inh: inactive

How did COc1ccc(OC)c(-n2c(-c3ccc(S(C)(=O)=O)cc3)cc(C=O)c2C)c1 do in these assays?
CYP2C9 activ: inactive; CYP2C19 inh: 59.6; CYP2C19 activ: inactive; CYP2C9 inhib: 66.4; Cav3 T inh: inactive

What do the screens show for `Cc1ccnc(SCC(=O)Nc2c(C)n(C)n(-c3ccccc3)c2=O)n1`?
CYP2C9 activ: inactive; CYP2C19 inh: inactive; CYP2C19 activ: inactive; CYP2C9 inhib: inactive; Cav3 T inh: inactive

Results for Oc1ccccc1C(=S)N1CCCCCC1 ?
CYP2C9 activ: inactive; CYP2C19 inh: 52; CYP2C19 activ: inactive; CYP2C9 inhib: inactive; Cav3 T inh: inactive

What do the screens show for `C[C@@H]1CCC[C@@]2(O[C@@H](CCO)C[C@@H](O)[C@@H]2O)O1`?
Cav3 T inh: inactive

How did CCCC(=O)N=C1SC2CS(=O)(=O)CC2N1c1ccc(C(C)=O)cc1 (centres undefined) do in these assays?
CYP2C9 activ: inactive; CYP2C19 inh: inactive; CYP2C19 activ: inactive; CYP2C9 inhib: inactive; Cav3 T inh: inactive

What do the screens show for `Cc1cccc(-n2ncc3c(NCc4cccs4)ncnc32)c1`?
CYP2C9 activ: inactive; CYP2C19 inh: inactive; CYP2C19 activ: inactive; CYP2C9 inhib: 51; Cav3 T inh: inactive

How did CCCCCCC(=O)Cc1cc(OC)c(OC)cc1C=C(C(=O)OCC)C(=O)OCC do in these assays?
Cav3 T inh: inactive

How did COc1ccc(-n2c(SCc3nnc(-c4ccccc4)o3)nnc2-c2ccccc2)cc1 do in these assays?
CYP2C9 activ: inactive; CYP2C19 inh: 54.0; CYP2C19 activ: inactive; CYP2C9 inhib: inactive; Cav3 T inh: inactive

Results for O=c1cc(CN2CCN(c3ccccc3F)CC2)c2cc3c(cc2o1)CCCC3 ?
CYP2C9 activ: inactive; CYP2C19 inh: inactive; CYP2C19 activ: inactive; CYP2C9 inhib: inactive; Cav3 T inh: inactive

Results for COc1ccccc1Oc1cc(C#N)c(C#N)cc1-n1nnc2ccccc21 ?
CYP2C9 activ: inactive; CYP2C19 inh: inactive; CYP2C19 activ: inactive; CYP2C9 inhib: inactive

How did CCOC(=O)c1c(C)[nH]c(C(=O)OCC(=O)NC(C)C)c1C do in these assays?
CYP2C9 activ: inactive; CYP2C19 inh: inactive; CYP2C19 activ: inactive; CYP2C9 inhib: inactive; Cav3 T inh: inactive

How did COCCOC(=O)C1=C(C)N=C2SCCC(=O)N2C1c1ccc(OC(=O)c2ccco2)cc1 (centres undefined) do in these assays?
CYP2C9 activ: inactive; CYP2C19 inh: 73; CYP2C19 activ: inactive; CYP2C9 inhib: 73; Cav3 T inh: inactive

What do the screens show for `COc1ccccc1NC(=O)N1c2ccc(F)cc2CCC1C` (centres undefined)?
CYP2C9 activ: inactive; CYP2C19 inh: inactive; CYP2C19 activ: inactive; CYP2C9 inhib: inactive; Cav3 T inh: -5.1

What do the screens show for `O=C(Nc1nnc(-c2ccccc2F)s1)C1CCCO1` (centres undefined)?
Cav3 T inh: inactive

How did O=C(NCc1ccco1)c1cc2nc(-c3ccc4c(c3)OCO4)cc(C(F)(F)F)n2n1 do in these assays?
CYP2C9 activ: inactive; CYP2C19 inh: 77; CYP2C19 activ: inactive; CYP2C9 inhib: 83; Cav3 T inh: inactive

What do the screens show for `COc1ccc(OC)c(NC(=O)CSc2ncccn2)c1`?
CYP2C9 activ: inactive; CYP2C19 inh: inactive; CYP2C19 activ: inactive; CYP2C9 inhib: inactive; Cav3 T inh: inactive

What do the screens show for `Cc1csc(NC(=O)CCn2c(=O)sc3ccccc32)n1`?
CYP2C9 activ: 3.6; CYP2C19 inh: 79; CYP2C19 activ: inactive; CYP2C9 inhib: inactive; Cav3 T inh: inactive

What do the screens show for `COCCCn1c(SCC(=O)N2CCc3ccccc32)nnc1-c1ccco1`?
Cav3 T inh: inactive

How did CC(=O)c1c(OC(=O)c2ccccc2)c2ccccc2n1C do in these assays?
CYP2C9 activ: inactive; CYP2C19 inh: inactive; CYP2C19 activ: inactive; CYP2C9 inhib: inactive; Cav3 T inh: inactive

Results for Cc1nn(-c2ccccc2)c2[nH]c(=O)c(CNc3ccc(N4CCOCC4)cc3)cc12 ?
CYP2C9 activ: inactive; CYP2C19 inh: inactive; CYP2C19 activ: inactive; CYP2C9 inhib: 56.8; Cav3 T inh: inactive

Results for CCn1c(=NC(=O)CSCC(=O)Nc2nccs2)sc2ccccc21 ?
CYP2C9 activ: inactive; CYP2C19 inh: 92; CYP2C19 activ: inactive; CYP2C9 inhib: 84; Cav3 T inh: inactive

What do the screens show for `CCN(CC)C(=O)Oc1ccc(NC(C)=O)cc1`?
CYP2C9 activ: inactive; CYP2C19 inh: inactive; CYP2C19 activ: inactive; CYP2C9 inhib: inactive; Cav3 T inh: inactive

How did COc1ccc2cnn(-c3ccc(C)cc3)c(=O)c2c1OC do in these assays?
CYP2C9 activ: inactive; CYP2C19 inh: inactive; CYP2C19 activ: inactive; CYP2C9 inhib: 64.6; Cav3 T inh: inactive

Results for O=C(Nc1ccncc1)C1CC1c1ccccc1 (centres undefined) ?
CYP2C9 activ: inactive; CYP2C19 inh: 96.6; CYP2C19 activ: inactive; CYP2C9 inhib: 84.4; Cav3 T inh: inactive

Results for O=C(N/N=C/c1ccc(F)cc1)c1cc(-c2ccco2)nc2ccccc12 ?
CYP2C9 activ: inactive; CYP2C19 inh: inactive; CYP2C19 activ: inactive; CYP2C9 inhib: inactive

Results for CCc1nc(SCc2nnc(-c3ccc(C)cc3)o2)c2c(C)c(C)sc2n1 ?
Cav3 T inh: inactive
